Hits are enriched below; roughly 6.7% of the tested compounds scored in any of these assays.
Pf Dd2 inh: inhibitors of Plasmodium falciparum Dd2 growth. AID 1159554. P. falciparum Dd2 growth, SYBR Green, 72 h; stronger effect = lower value. activity change, % at 10 µM. 2.3% of 94,000 active; in the data active = activity change below about -80%; inconclusive = no clear call, values can overlap the other calls
T cruzi growth-1: blocks T. cruzi growth in NIH3T3 culture; T. cruzi beta-gal in NIH3T3, GalScreen luminescence, 90 h; inhibition, % at 8.34 µM; AID 624255; 5.9% of 77,000 active;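 active = mean inhibition above about 93%, with at least 55% of replicates each passing it, limit read from the data, passing the limit was not always enough; inconclusive = only one of those two conditions holds; inactive = neither condition holds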
C diff HTS: blocks growth of Clostridium difficile | Clostridium difficile clinical isolate growth, OD600, 24 h; stronger effect = lower value | growth activity, negative = inhibition, % at 16 µg/mL (by protocol) | 0.25% of 86,000 active | AID 1259249;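 active = mean growth activity at or below -80% and every replicate also at or below -80%; inconclusive = mean at or below -80% but some replicate above -80%; inactive = mean growth activity above -80%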;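 also: 0% = DMSO wells and -100% = levofloxacin 16 µg/mL wells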
T cruzi growth-2: blocks T. cruzi growth in NIH3T3 host cells | shares compounds with T cruzi growth-1 | T. cruzi beta-gal in NIH3T3, GalScreen luminescence, 90 h | inhibition, % at 8.35 µM | 72% of 5,600 active;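 active = mean replicate inhibition above about 95% and at least 55% of replicates individually reaching it, limit read from the data; inconclusive = only one of the two criteria is met; inactive = neither criterion is met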
T cruzi growth-3: Trypanosoma cruzi proliferation inhibition | shares compounds with T cruzi growth-1 | T. cruzi beta-gal in NIH3T3, GalScreen luminescence, 90 h | inhibition, % at 2.09 µM | 21% of 5,600 active | AID 651740;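 active = mean inhibition above about 95%, with at least 55% of replicates also reaching it, limit read from the data; inconclusive = meets just one of the two conditions; inactive = meets neither condition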;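 also: plate controls were neutral control median for no effect and positive control median for full effect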
3T3 cytotox: NIH/3T3 (mouse) viability loss. shares compounds with T cruzi growth-1. NIH/3T3 viability, CellTiter-Glo ATP luminescence, 90 h. cytotoxicity (signal decrease), % at 8.35 µM. 14% of 5,600 active. AID 651742;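 active = mean signal decrease across replicates above about 35% based on untreated-well scatter, with enough replicates individually passing, limit read from the data; inconclusive = no rule stated though some were filed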;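 also: 0% = median of neutral control wells and 100% = median of positive control wells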
3T3 cytotox 2: NIH/3T3 (mouse) viability loss. inhibition, % at 24.9 µM. AID 651744. shares compounds with T cruzi growth-1. 56% of 5,600 active. NIH/3T3 viability, CellTiter-Glo ATP luminescence, 90 h;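 active = mean loss of cell viability signal at or above a set limit, and enough replicates individually reaching it; inconclusive = meets only the mean limit or only the replicate share; inactive = meets neither condition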;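 also: 0% = median of neutral control wells and 100% = median of positive control wells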
* hit, by the source's call; u = inconclusive; x = no result given; ! = a repeat was not active.

SMILES	Pf Dd2 inh	T cruzi growth-1	C diff HTS	T cruzi growth-2	T cruzi growth-3	3T3 cytotox	3T3 cytotox 2
COc1ccc2c3c([nH]c2c1)[C@@H](CO)N(Cc1ccccn1)CC31CN(C(=O)c2ccccn2)C1	-8	x	1	x	x	x	x
C[C@@H]1CCCCO[C@H](CN(C)C(=O)NC2CCCCC2)[C@H](C)CN([C@H](C)CO)C(=O)c2cc(NC(=O)Nc3cccc4ccccc34)ccc2O1	-76	85	-6	x	x	x	x
COCC#Cc1ccc2c(c1)O[C@@H](CN(C)Cc1ccncc1)[C@@H](C)CN([C@H](C)CO)S2(=O)=O	-2	u	2	105*	72	10	8
COc1ccc2c3c([nH]c2c1)[C@H](CO)N(C(=O)C1CC1)CC31CCN(Cc2nccs2)CC1	-51	x	-4	x	x	x	x
C[C@H](CO)N1C[C@H](C)[C@@H](CN(C)C(=O)Nc2ccc(F)cc2)OCCCC[C@H](C)Oc2ccc(NC(=O)NC3CCCCC3)cc2C1=O	-55	u	-6	109*	68	18	-27
CC(C)CC#Cc1ccc2c(c1)O[C@H](CN(C)Cc1ccc(F)cc1)[C@@H](C)CN([C@@H](C)CO)S2(=O)=O	-62	101	19	x	x	x	x
C[C@H]1CCCCO[C@H](CN(C)S(=O)(=O)c2ccccc2)[C@@H](C)CN([C@@H](C)CO)C(=O)c2cc(NC(=O)Cc3ccccc3)ccc2O1	-79	x	x	x	x	x	x
COc1ccc(NC(=O)Nc2ccc3c(c2)C(=O)N([C@@H](C)CO)C[C@H](C)[C@@H](CN(C)S(=O)(=O)c2ccc(Cl)cc2)OCCCC[C@H](C)O3)cc1	-75	113*	-2	105*	96*	-9	15
COc1ccccc1NC(=O)N[C@H]1CC[C@@H](CCn2cc(-c3ccccc3OC)nn2)O[C@H]1CO	-3	113*	5	69	41	-13	9
C[C@@H]1CN([C@@H](C)CO)C(=O)c2cc(NC(=O)C3CCCCC3)ccc2O[C@@H](C)CCCCO[C@@H]1CN(C)S(=O)(=O)c1ccc(Cl)cc1	-81*	u	0	105*	51	-22	17
C[C@@H]1CN([C@H](C)CO)C(=O)c2cc(/C=C/c3ccccc3)cnc2O[C@H]1CN(C)Cc1ccccc1F	-49	87*	20	103*	u	10	103*
C[C@H](CO)N1C[C@H](C)[C@@H](CN(C)S(=O)(=O)c2ccc(Cl)cc2)OCCCC[C@H](C)Oc2ccc(NC(=O)NC3CCCCC3)cc2C1=O	x	106*	-1	109*	75	-10	0
CN1C(=O)c2cc(NC(=O)c3ccc(F)cc3)ccc2OC[C@H]2O[C@@H](CC(=O)NC3CCC3)CC[C@H]21	-20	11	13	x	x	x	x
COc1ccccc1NC(=O)Nc1ccc2c(c1)C(=O)N(C)C[C@@H](OC)[C@H](C)CN(Cc1ccccc1Cl)[C@H](C)CO2	-67	109*	0	108*	113*	10	8
O=C(c1cccnc1)N1C[C@H]2[C@@H](c3ccccc31)[C@H](CO)N2C(=O)Nc1ccc(F)cc1	-25	-7	3	x	x	x	x
C[C@H](CO)N1C[C@H](C)[C@@H](CN(C)C)Oc2cc(-c3ccc(F)cc3)ccc2S1(=O)=O	-4	43	-6	x	x	x	x
CC(C)CC#Cc1ccc2c(c1)O[C@@H](CN(C)C(=O)C1CCC1)[C@@H](C)CN([C@@H](C)CO)S2(=O)=O	-51	105*	9	104*	74	-19	96*
COc1ccc(C#Cc2ccc3c(c2)O[C@H](CN(C)C(=O)Nc2cccc(OC)c2)[C@@H](C)CN([C@@H](C)CO)S3(=O)=O)cc1	-85*	109*	x	100*	110*	u	17
COc1ccccc1NC(=O)N[C@H]1CC[C@@H](CCn2cc(-c3cccnc3)nn2)O[C@@H]1CO	-6	-15	x	x	x	x	x
COc1ccccc1NC(=O)N[C@@H]1CC[C@H](CC(=O)N[C@@H](C)c2ccccc2)O[C@H]1CO	19	-3	x	x	x	x	x
C[C@H]1CCCCO[C@@H](CN(C)CC2CCCCC2)[C@@H](C)CN([C@@H](C)CO)C(=O)c2cc(NC(=O)c3ccccc3)ccc2O1	u	39	5	x	x	x	x
C[C@@H]1CN([C@@H](C)CO)C(=O)c2cc(NS(=O)(=O)c3cn(C)cn3)ccc2O[C@@H](C)CCCCO[C@H]1CN(C)C(=O)CCCN(C)C	73	9	4	x	x	x	x
C[C@H](CO)N1C[C@H](C)[C@H](CN(C)C(=O)c2ccc(F)cc2)Oc2cc(C3=CCCCC3)ccc2S1(=O)=O	-39	111*	4	101*	61	31	62*
C[C@H](CO)N1C[C@H](C)[C@H](CN(C)C(=O)CN2CCOCC2)Oc2ncc(-c3cncnc3)cc2C1=O	16	x	4	x	x	x	x
CCC(=O)NC[C@H]1[C@H](c2ccc(C3=CCCC3)cc2)[C@@H](CO)N1C(C)=O	-6	76	5	x	x	x	x
SMILES	Pf Dd2 inh	T cruzi growth-1	C diff HTS	T cruzi growth-2	T cruzi growth-3	3T3 cytotox	3T3 cytotox 2
COc1ccc(NC(=O)Nc2ccc3c(c2)C(=O)N([C@@H](C)CO)C[C@@H](C)[C@H](CN(C)Cc2ccccc2)OCCCC[C@H](C)O3)cc1	-39	100*	1	110*	42	9	35*
COc1ccccc1S(=O)(=O)N(C)C[C@@H]1Oc2ncc(-c3ccc(C)cc3)cc2C(=O)N([C@H](C)CO)C[C@@H]1C	-47	61	0	x	x	x	x
Cc1ccc(S(=O)(=O)N(C)C[C@@H]2Oc3c(NC(=O)c4nc5ccccc5s4)cccc3C(=O)N([C@H](C)CO)C[C@H]2C)cc1	-78	74	1	x	x	x	x
COc1ccc(S(=O)(=O)Nc2ccc3c(c2)C(=O)N([C@@H](C)CO)C[C@@H](C)[C@@H](CN(C)S(=O)(=O)c2ccc(C)cc2)OCCCC[C@@H](C)O3)cc1	-53	x	x	x	x	x	x
CO[C@@H]1CN(C)C(=O)c2ccc(NC(=O)CC(F)(F)F)cc2OC[C@H](C)N(C(=O)C2CCCCC2)C[C@H]1C	45	x	-10	x	x	x	x
C[C@H]1CN([C@@H](C)CO)C(=O)c2cccc(NC(=O)Nc3cccc4ccccc34)c2O[C@H]1CN(C)C(=O)Nc1ccccc1	-12	102*	-7	u	65	-17	8
COCC(=O)N1CC2(C1)CN(Cc1ccccc1Cl)[C@@H](CO)c1[nH]c3cc(OC)ccc3c12	-37	x	-1	x	x	x	x
C[C@@H]1CCCCO[C@@H](CN(C)C(=O)c2ccccc2)[C@@H](C)CN([C@@H](C)CO)C(=O)c2cc(NC(=O)Nc3cccc4ccccc34)ccc2O1	-14	22	-3	x	x	x	x
CCCNC(=O)C[C@H]1C[C@@H]2c3cc(NC(=O)COC)ccc3O[C@@H]2[C@H](CO)O1	16	-6	0	x	x	x	x
CO[C@@H]1CN(C)C(=O)c2cc(NC(=O)NC(C)C)ccc2OC[C@H](C)N(C(=O)C2CCC2)C[C@@H]1C	-11	39	x	x	x	x	x
C[C@H](CO)N1C[C@H](C)[C@H](CN(C)C(=O)c2ccc(F)cc2)Oc2ncc(C3=CCCC3)cc2C1=O	-36	60	-5	x	x	x	x
Cc1ccc(S(=O)(=O)Nc2ccc3c(c2)C(=O)N([C@@H](C)CO)C[C@@H](C)[C@H](CN(C)Cc2ccc(-c4ccccc4)cc2)O3)cc1	-3	89	28	x	x	x	x
COc1ccc(NC(=O)N(C)C[C@@H]2OCc3ccccc3-c3c(n(C)c4ccccc34)C(=O)N([C@@H](C)CO)C[C@H]2C)c(OC)c1	-78	85	-3	x	x	x	x
CCCN(C)C[C@H]1Oc2cc(C#Cc3ccccc3F)ccc2S(=O)(=O)N([C@H](C)CO)C[C@H]1C	-74	80	10	x	x	x	x
C[C@@H]1CN([C@H](C)CO)C(=O)c2cc(C#Cc3ccccc3F)cnc2O[C@@H]1CN(C)C(=O)C1CC1	-29	81	x	x	x	x	x

High-throughput results: PubChem BioAssay, Broad Institute
